{"source": "the supplement of paper PMC7156485", "conditions_in_all_cases": "concentration: 10 µM; 24 h", "key": {"HCC1569 [1]": {"system": "HCC1569", "experiment": "cell number relative to DMSO (% of DMSO); higher = more cells (less growth inhibition / toxicity)", "method_in_brief": "(§1)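 Cell number or H1.0 nuclear intensity appears as percent of the plate control, based on the median of replicates. Measurements came from HCC1569 and TDF cells exposed in triplicate to compounds at 10 µM for 24 h at 37 °C, then imaged in six fields per well at ×10. Positional effects were smoothed out of HCC1569 values.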"}, "TDF [2]": {"system": "TDF", "experiment": "cell number relative to DMSO (% of DMSO); higher = more cells (less growth inhibition / toxicity)", "method_in_brief": "as §1"}, "TDF [3]": {"system": "TDF", "experiment": "H1.0 immunofluorescence intensity relative to DMSO (% of DMSO); higher = stronger H1.0 induction, active = 120 or more", "method_in_brief": "as §1"}, "HCC1569 [4]": {"system": "HCC1569", "experiment": "H1.0 immunofluorescence intensity relative to DMSO (% of DMSO); higher = stronger H1.0 induction, active = 140 or more", "method_in_brief": "as §1"}}, "note": "Several values for one entry are separate records, joined by “and”; a condition that tells them apart may be missing. Identical values can stand only once.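 Throughout, for H1.0 immunofluorescence intensity relative to DMSO: TDF is a line of transformed human dermal fibroblasts of mesenchymal origin.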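 Throughout, for cell number relative to DMSO: TDF denotes transformed human dermal fibroblasts of mesenchymal origin.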"}
{"smiles": "NC(C(=O)NC1C(=O)N2C(C(=O)O)=C(Cl)CSC12)c1ccccc1", "note": "(stereo not drawn) [Cefaclor]", "values": [{"measurement": "cell number", "setting": "HCC1569 [1]", "result": 101}, {"measurement": "cell number", "setting": "TDF [2]", "result": 99.5}, {"measurement": "H1.0 immunofluorescence intensity", "setting": "TDF [3]", "result": "103 (inactive)"}, {"measurement": "H1.0 immunofluorescence intensity", "setting": "HCC1569 [4]", "result": "85.8 (inactive)"}]}
{"smiles": "CN1C(C)(C)CCCC1(C)C.O=C(O)C(O)C(O)C(=O)O", "note": "[Pempidine tartrate]", "values": [{"measurement": "cell number", "setting": "HCC1569 [1]", "result": 105}, {"measurement": "cell number", "setting": "TDF [2]", "result": 94.9}, {"measurement": "H1.0 immunofluorescence intensity", "setting": "TDF [3]", "result": "99.5 (inactive)"}, {"measurement": "H1.0 immunofluorescence intensity", "setting": "HCC1569 [4]", "result": "99.4 (inactive)"}]}
{"smiles": "C[n+]1ccccc1CC(=O)c1ccc(Br)cc1.[I-]", "note": "[2-[2-(4-bromophenyl)-2-oxoethyl]-1-methylpyridinium iodide]", "values": [{"measurement": "cell number", "setting": "HCC1569 [1]", "result": 98.7}, {"measurement": "cell number", "setting": "TDF [2]", "result": 87.6}, {"measurement": "H1.0 immunofluorescence intensity", "setting": "TDF [3]", "result": "96.4 (inactive)"}, {"measurement": "H1.0 immunofluorescence intensity", "setting": "HCC1569 [4]", "result": "97.5 (inactive)"}]}
{"smiles": "COc1ccc(-c2cc(=O)c3c(O)cc(OC4OC(COC5OC(C)C(O)C(O)C5O)C(O)C(O)C4O)cc3o2)cc1O", "note": "(stereo not drawn) [Diosmin]", "values": [{"measurement": "cell number", "setting": "HCC1569 [1]", "result": 104}, {"measurement": "cell number", "setting": "TDF [2]", "result": 107}, {"measurement": "H1.0 immunofluorescence intensity", "setting": "TDF [3]", "result": "91.8 (inactive)"}, {"measurement": "H1.0 immunofluorescence intensity", "setting": "HCC1569 [4]", "result": "92 (inactive)"}]}
{"smiles": "O=C(Cc1ccc(Cl)c(Cl)c1)OCCN1CCCC1.O=C(O)C(=O)O", "note": "[AC 915 oxalate]", "values": [{"measurement": "cell number", "setting": "HCC1569 [1]", "result": 101}, {"measurement": "cell number", "setting": "TDF [2]", "result": 105}, {"measurement": "H1.0 immunofluorescence intensity", "setting": "TDF [3]", "result": "92.1 (inactive)"}, {"measurement": "H1.0 immunofluorescence intensity", "setting": "HCC1569 [4]", "result": "99 (inactive)"}]}
{"smiles": "CCCC(=O)NCCc1c2n(c3ccc(OC)cc13)CCCc1ccccc1-2", "values": [{"measurement": "cell number", "setting": "HCC1569 [1]", "result": 96.8}, {"measurement": "cell number", "setting": "TDF [2]", "result": 109}, {"measurement": "H1.0 immunofluorescence intensity", "setting": "TDF [3]", "result": "84.7 (inactive)"}, {"measurement": "H1.0 immunofluorescence intensity", "setting": "HCC1569 [4]", "result": "100 (inactive)"}]}
{"smiles": "NCCCCCC(=O)O", "note": "[6-Aminohexanoic acid]", "values": [{"measurement": "cell number", "setting": "HCC1569 [1]", "result": 101}, {"measurement": "cell number", "setting": "TDF [2]", "result": 116}, {"measurement": "H1.0 immunofluorescence intensity", "setting": "TDF [3]", "result": "106 (inactive)"}, {"measurement": "H1.0 immunofluorescence intensity", "setting": "HCC1569 [4]", "result": "102 (inactive)"}]}
{"smiles": "N=C([NH3+])N1CCc2ccccc2C1.N=C([NH3+])N1CCc2ccccc2C1.O=S(=O)([O-])[O-]", "note": "[Debrisoquin sulfate]", "values": [{"measurement": "cell number", "setting": "HCC1569 [1]", "result": 104}, {"measurement": "cell number", "setting": "TDF [2]", "result": 107}, {"measurement": "H1.0 immunofluorescence intensity", "setting": "TDF [3]", "result": "101 (inactive)"}, {"measurement": "H1.0 immunofluorescence intensity", "setting": "HCC1569 [4]", "result": "101 (inactive)"}]}
{"smiles": "CCCCCC=CCC(O)C=CC=CCC=CCCCC(=O)O", "note": "(stereo not drawn)", "values": [{"measurement": "cell number", "setting": "HCC1569 [1]", "result": "105 and 98"}, {"measurement": "cell number", "setting": "TDF [2]", "result": "95.5 and 90.4"}, {"measurement": "H1.0 immunofluorescence intensity", "setting": "TDF [3]", "result": "92.5 (inactive) and 96.7 (inactive)"}, {"measurement": "H1.0 immunofluorescence intensity", "setting": "HCC1569 [4]", "result": "98.4 (inactive) and 99.8 (inactive)"}]}
{"smiles": "CCCCCC(O)C=CC=CCCCCCCCC(=O)O", "note": "(racemic)", "values": [{"measurement": "cell number", "setting": "HCC1569 [1]", "result": 102}, {"measurement": "cell number", "setting": "TDF [2]", "result": 107}, {"measurement": "H1.0 immunofluorescence intensity", "setting": "TDF [3]", "result": "95.9 (inactive)"}, {"measurement": "H1.0 immunofluorescence intensity", "setting": "HCC1569 [4]", "result": "101 (inactive)"}]}
{"smiles": "Cl.NC12CC3CC(CC(C3)C1)C2", "note": "[Amantadine hydrochloride]", "values": [{"measurement": "cell number", "setting": "HCC1569 [1]", "result": 107}, {"measurement": "cell number", "setting": "TDF [2]", "result": 109}, {"measurement": "H1.0 immunofluorescence intensity", "setting": "TDF [3]", "result": "104 (inactive)"}, {"measurement": "H1.0 immunofluorescence intensity", "setting": "HCC1569 [4]", "result": "98.4 (inactive)"}]}
{"smiles": "O=C(O)C1=CC(=C(c2ccc(O)c(C(=O)O)c2)c2ccc(O)c(C(=O)O)c2)C=CC1=O", "note": "[Aurintricarboxylic acid]", "values": [{"measurement": "cell number", "setting": "HCC1569 [1]", "result": 102}, {"measurement": "cell number", "setting": "TDF [2]", "result": 113}, {"measurement": "H1.0 immunofluorescence intensity", "setting": "TDF [3]", "result": "89.4 (inactive)"}, {"measurement": "H1.0 immunofluorescence intensity", "setting": "HCC1569 [4]", "result": "85.8 (inactive)"}]}
{"smiles": "O=C(O)c1cc(N(Cc2ccccc2O)Cc2cc(O)ccc2O)ccc1O", "note": "[Lavendustin A]", "values": [{"measurement": "cell number", "setting": "HCC1569 [1]", "result": 105}, {"measurement": "cell number", "setting": "TDF [2]", "result": 89.4}, {"measurement": "H1.0 immunofluorescence intensity", "setting": "TDF [3]", "result": "108 (inactive)"}, {"measurement": "H1.0 immunofluorescence intensity", "setting": "HCC1569 [4]", "result": "97.9 (inactive)"}]}
{"smiles": "COc1ccc(-c2ccc3cc(C(=O)O)ccc3c2)cc1C12CC3CC(CC(C3)C1)C2", "note": "[Adapalene]", "values": [{"measurement": "cell number", "setting": "HCC1569 [1]", "result": 85.4}, {"measurement": "cell number", "setting": "TDF [2]", "result": 88.7}, {"measurement": "H1.0 immunofluorescence intensity", "setting": "TDF [3]", "result": "99.5 (inactive)"}, {"measurement": "H1.0 immunofluorescence intensity", "setting": "HCC1569 [4]", "result": "102 (inactive)"}]}
{"smiles": "CC(C)NCC(O)c1ccc(NS(C)(=O)=O)cc1.Cl", "note": "(stereo not drawn) [Sotalol.HCl]", "values": [{"measurement": "cell number", "setting": "HCC1569 [1]", "result": 102}, {"measurement": "cell number", "setting": "TDF [2]", "result": 111}, {"measurement": "H1.0 immunofluorescence intensity", "setting": "TDF [3]", "result": "88.1 (inactive)"}, {"measurement": "H1.0 immunofluorescence intensity", "setting": "HCC1569 [4]", "result": "99 (inactive)"}]}
{"smiles": "CCCc1nc2c(C)cc(-c3nc4ccccc4n3C)cc2n1Cc1ccc(-c2ccccc2C(=O)O)cc1", "note": "[Telmisartan]", "values": [{"measurement": "cell number", "setting": "HCC1569 [1]", "result": 99.7}, {"measurement": "cell number", "setting": "TDF [2]", "result": 97.5}, {"measurement": "H1.0 immunofluorescence intensity", "setting": "TDF [3]", "result": "101 (inactive)"}, {"measurement": "H1.0 immunofluorescence intensity", "setting": "HCC1569 [4]", "result": "97.2 (inactive)"}]}
{"smiles": "CCC(CO)Nc1nc(NCc2ccc(-c3ccccn3)cc2)c2ncn(C(C)C)c2n1", "note": "[CR8, (S)-Isomer]", "values": [{"measurement": "cell number", "setting": "HCC1569 [1]", "result": 52.6}, {"measurement": "cell number", "setting": "TDF [2]", "result": 23.5}, {"measurement": "H1.0 immunofluorescence intensity", "setting": "TDF [3]", "result": "124 (active)"}, {"measurement": "H1.0 immunofluorescence intensity", "setting": "HCC1569 [4]", "result": "128 (inactive)"}]}
{"smiles": "CN(C)c1ccc(C2Nc3ccc4ccccc4c3C3=C2C(=O)CC(C)(C)C3)cc1Br", "note": "(stereo not drawn)", "values": [{"measurement": "cell number", "setting": "HCC1569 [1]", "result": 91.7}, {"measurement": "cell number", "setting": "TDF [2]", "result": 79.3}, {"measurement": "H1.0 immunofluorescence intensity", "setting": "TDF [3]", "result": "113 (inactive)"}, {"measurement": "H1.0 immunofluorescence intensity", "setting": "HCC1569 [4]", "result": "130 (inactive)"}]}
{"smiles": "COc1ccc2c(OC)c3ccoc3nc2c1OC", "note": "[Skimmianine]", "values": [{"measurement": "cell number", "setting": "HCC1569 [1]", "result": 100}, {"measurement": "cell number", "setting": "TDF [2]", "result": 98.2}, {"measurement": "H1.0 immunofluorescence intensity", "setting": "TDF [3]", "result": "99.1 (inactive)"}, {"measurement": "H1.0 immunofluorescence intensity", "setting": "HCC1569 [4]", "result": "96.2 (inactive)"}]}
{"smiles": "CC(C)(C)NCC(O)c1ccc(O)c(CO)c1.CC(C)(C)NCC(O)c1ccc(O)c(CO)c1.O=S(=O)(O)O", "note": "(stereo not drawn) [Salbutamol hemisulfate]", "values": [{"measurement": "cell number", "setting": "HCC1569 [1]", "result": 99.9}, {"measurement": "cell number", "setting": "TDF [2]", "result": 103}, {"measurement": "H1.0 immunofluorescence intensity", "setting": "TDF [3]", "result": "84.9 (inactive)"}, {"measurement": "H1.0 immunofluorescence intensity", "setting": "HCC1569 [4]", "result": "106 (inactive)"}]}
{"smiles": "CCCCNc1ccc(C(=O)OCCN(C)C)cc1.Cl", "note": "[Tetracaine hydrochloride]", "values": [{"measurement": "cell number", "setting": "HCC1569 [1]", "result": 100}, {"measurement": "cell number", "setting": "TDF [2]", "result": 101}, {"measurement": "H1.0 immunofluorescence intensity", "setting": "TDF [3]", "result": "102 (inactive)"}, {"measurement": "H1.0 immunofluorescence intensity", "setting": "HCC1569 [4]", "result": "95.8 (inactive)"}]}
{"smiles": "O=C1NCCN1CCN1CCC(c2cn(-c3ccc(F)cc3)c3ccc(Cl)cc23)CC1", "values": [{"measurement": "cell number", "setting": "HCC1569 [1]", "result": 66.8}, {"measurement": "cell number", "setting": "TDF [2]", "result": 39.3}, {"measurement": "H1.0 immunofluorescence intensity", "setting": "TDF [3]", "result": "213 (active)"}, {"measurement": "H1.0 immunofluorescence intensity", "setting": "HCC1569 [4]", "result": "139 (inactive)"}]}
